We go through 18 compounds from PubChem BioAssay (EPA / NIEHS).

Inconclusive results are not listed. Calls of active or inactive are those of the source. How the source made its calls, unless noted: active means hit-call score of the fitted dose curve at least 0.9, where 1 is the maximum; inconclusive means response in the unintended direction; inactive means score below 0.9.

Assay [1] in a line: ArunA_CellTiter_hNC: Viability Assessment in the ArunA Biomedical's Oris Neural Crest (hNC) Cell Migration Assay (AID 2283752). The gist of the method:
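Cell titer was measured with the CellTiter Aqueous One reagent after 72 h of chemical dosing. Cells were H9-derived embryonic neural crest stem cells seeded on Matrigel, 60,000 per well, and given 16 h at 37C beforehand.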

Assay [2] can be described thus: ArunA_CellTiter_hNP: Viability Assessment in the ArunA Biomedical's Oris Neural Crest (hNC) Cell Migration Assay (AID 2283753). The gist of the method: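 H9-derived hNP1 neuroprogenitors, 60,000/well on Matrigel, cultured 16 h, then 72 h chemical exposure in test medium. Cell titer via CellTiter Aqueous One; positive-direction fit vs DMSO.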
A short description of assay [3]: ArunA_Migration_hNP: ArunA Biomedical's Oris Neuroprogenitor (hNP) Cell Migration Assay (AID 2283754). The gist of the method: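 Human H9-derived hNP1 neuroprogenitors on Matrigel with LIF/bFGF, plated around seeding stoppers for 16 h at 37C; stoppers removed at start of 72 h chemical exposure. Calcein-AM staining, fluorescence 494/517 nm in detection zone; loss-of-signal vs DMSO; cytochalasin D control.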

A short description of assay [4]: ArunA_Migration_hNC: ArunA Biomedical's Oris Neural Crest (hNC) Cell Migration Assay (AID 2283755). The gist of the method:
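Human H9-derived neural crest stem cells, 60,000/well on Matrigel, 16 h at 37C, then 72 h chemical exposure after seeding-stopper removal. Migration into detection zone read as calcein-AM fluorescence (ex494/em517), relative to DMSO.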

A short description of assay [5]: ArunA_NOG_NucleusCount: ArunA Biomedical's Neurite Outgrowth (NOG) Assay for Nucleus Count (AID 2283756). The gist of the method:
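Human H9-derived differentiated neurons were exposed for 48 h right after seeding. Hoechst-stained nuclei gated by size and intensity were counted by automated high-content imaging as viable neurons. Loss of signal vs DMSO.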

A short description of assay [6]: ArunA_NOG_NeuritesPerNeuron: ArunA Biomedical's Neurite Outgrowth (NOG) Assay for Neurites Per Neuron (AID 2283758). The gist of the method: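 Differentiated human H9-derived neurons exposed to chemicals for 48 h from seeding, then stained with Hoechst and βIII-tubulin/DyLight 488. Automated imaging counted neurites (processes >10 um) per valid neuron; loss of signal versus DMSO scored.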

Assay [7] concerns chicken Androgen Receptor (AR), gene 422165. The assay can be described thus: ATG_chAR_XSP1: Attagene TRANS-FACTORIAL Multi-Species (XSP1) HepG2 Assay for chicken Androgen Receptor (AR) (AID 2283768). Summed up:
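HepG2 cells transiently transfected with multiplexed GAL4-UAS reporter units expressing chimeric chicken AR-Gal4; 3 nM 6-alpha-fluorotestosterone for partial AR stimulation; 24 h after dosing, reporter mRNA by RT-PCR and capillary electrophoresis, gain-of-signal versus DMSO.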

Assay [8] is described as follows: CEETOX_H295R_MTT_cell_viability: Viability Assessment in the CeeTox HT-H295R MTT Assay (AID 2283718; active means hit-call score of the fitted dose curve at least 0.9, where 1 is the maximum; inactive means score below 0.9). The gist of the method: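 H295R cells prestimulated 48 h with 10 uM forskolin, then exposed 48 h to test chemical (0.1% DMSO final). Viability by MTT (0.5 mg/ml, 4 h, 37 C), absorbance 570/650 nm; percent change versus DMSO, bidirectional fit.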
A short description of assay [9]: Tanguay_ZF_120hpf_ActivityScore_legacy: (Legacy) Oregon State University Tanguay Lab 120 Hour Post-fertilization zebrafish Assay Score for Activity (AID 2283742).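 On AC50: static exposure from 6 hpf until 120 hpf at 28 °C.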 Summed up: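 Tropical 5D wild-type zebrafish embryos, dechorionated with pronase at 4 hpf, were exposed singly from 6 hpf to 120 hpf statically at 28C in 0.64% DMSO. Malformations and mortality were scored as binary by brightfield, with the activity score combining 18 morphology components.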

Assay [10] can be described thus: STM_H9_OrnithineISnorm_perc: Stemina devTOX quickPredict H9 human embryonic stem cell (hESC)-based Assay for Ornithine (ORN) Metabolite Biomarker, Normalized (AID 2283712; active means hit-call score of the fitted dose curve at least 0.9, where 1 is the maximum; inactive means score below 0.9;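 further: ornithine released into spent medium during last day measured by mass spectrometry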). Summed up: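 H9 human embryonic stem cells kept pluripotent receive test chemical over 72 h, refreshed daily by media exchange. Media from the closing 24 h is deproteinized and analysed by UPLC-HRMS on an amide column; ornithine signal is scaled to labelled standard and vehicle.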

Assay [11] is described as follows: STM_H9_CystineISnorm_perc: Stemina devTOX quickPredict H9 human embryonic stem cell (hESC)-based Assay for Cystine (CYSS) Metabolite Biomarker, Normalized (AID 2283713; active means hit-call score of the fitted dose curve at least 0.9, where 1 is the maximum; inactive means score below 0.9). Summed up:
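H9 hESC, pluripotent; compound 72h, re-dosed q24h with medium change. Last-24h medium → 40% acetonitrile deproteinization → UPLC-HRMS. CYSS area / C13-CYSS standard, then % of 0.1% DMSO median.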

Read-out in assay [12]: glucuronosyltransferase (UGT1A1), UGT1A1 (gene 54658)
The assay can be described thus: CLD_UGT1A1_48hr: CellzDirect (CLD) Gene Expression Assay for glucuronosyltransferase (UGT1A1) at 48 hours (AID 2283709).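 Further: actives increase expression relative to DMSO so potency refers to induction.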 Summed up:
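Human primary hepatocytes dosed daily for two days (0.2% DMSO vehicle), harvested at 48 h. UGT1A1 mRNA induction measured by quantitative nuclease protection assay with chemiluminescence; gain of signal versus DMSO; cytotoxicity flagged from morphology.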

Read-out in assay [13]: sulfotransferase (SULT2A), SULT2A1 (gene 6822)
The assay can be described thus: CLD_SULT2A_48hr: CellzDirect (CLD) Gene Expression Assay for sulfotransferase (SULT2A) at 48 hours (AID 2283710).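 Further: hits raise SULT2A1 transcript above the 0.2% DMSO vehicle baseline.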 Summed up: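 Primary human hepatocytes (two donor preparations) dosed daily for two days with chemicals at multiple concentrations, vehicle 0.2% DMSO; SULT2A1 mRNA induction at 48 h by quantitative nuclease protection assay, chemiluminescent read-out, fitted for gain of signal versus DMSO.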

Read-out in assay [14]: alkyl and aryl transferase (GSTA2), GSTA2 (gene 2939)
Put plainly: CLD_GSTA2_48hr: CellzDirect (CLD) Gene Expression Assay for alkyl and aryl transferase (GSTA2) at 48 hours (AID 2283708).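 Further: active means mRNA induction above DMSO vehicle baseline.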 The gist of the method: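 Primary human hepatocytes dosed daily for two days (0.2% DMSO vehicle), harvested at 48 h. GSTA2 mRNA induction measured by quantitative nuclease protection assay with chemiluminescent imaging, fitted for gain of signal relative to DMSO.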

Assay [15] in a line: STM_H9_OrnCyssISnorm_ratio: Stemina devTOX quickPredict H9 human embryonic stem cell (hESC)-based Assay for Ornithine (ORN):Cystine (CYSS) Ratio (AID 2283714). The gist of the method:
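Undifferentiated H9 hESCs were exposed to compound for 72h with media and chemical replaced every 24h. Final 24-h conditioned media were deproteinized and analysed by UPLC-HRMS. ORN and CYSS peak areas were normalized to C13 internal standards and the ratio taken versus 0.1% DMSO.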

The target of assay [16] is Luciferin 4-monooxygenase (Photinus pyralis) (UniProt P08659). The assay can be described thus: CCTE_Simmons_QuantiLum_inhib_2: CCTE's Firefly Luciferase Inhibition Assay, Simmons Lab (AID 2283767). The gist of the method:
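Luminescence loss relative to DMSO vehicle defines inhibition; detection reagent containing 150 uM D-luciferin and 147 uM dATP (final, pH 7.8) is injected immediately before each read. Enzyme is preincubated with an 8-point titration (5 nM–87.5 uM final) for 30 min at 37C.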

Read-out in assay [17]: HMG-CoA synthase (HMGCS2), HMGCS2 (gene 3158)
The assay can be described thus: CLD_HMGCS2_48hr: CellzDirect (CLD) Gene Expression Assay for HMG-CoA synthase (HMGCS2) at 48 hours (AID 2283711). Summed up:
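Primary human hepatocytes from two donors dosed daily for two days, 0.2% DMSO vehicle. HMGCS2 mRNA measured 48 h after dosing by quantitative nuclease protection assay with chemiluminescent read-out; induction fitted relative to DMSO, cytotoxicity flagged by microscopy.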

In assay [18] the test system is Thyroperoxidase (TPO), gene 445522. The assay can be described thus: CCTE_Simmons_GUA_TPO: CCTE's Guaiacol Assay for Thyroperoxidase (TPO) Inhibition, Simmons Lab (AID 2283750). The gist of the method:
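Porcine thyroid microsomes (25 ug) in 200mM potassium phosphate, preincubated 30 s at 37C with compound (8 concentrations, 5 nM–87.5 uM) and 35mM guaiacol; 1mM H2O2 starts reaction. Absorbance change at 450nm over first 80 s; loss of signal versus DMSO, three replicates.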

A short description of assay [19]: ArunA_NOG_NeuriteLength: ArunA Biomedical's Neurite Outgrowth (NOG) Assay for Neurite Length (AID 2283757). Summed up: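 Differentiated human H9-derived neurons were exposed for 48 h from seeding, then stained with Hoechst and βIII-tubulin. Automated high-content imaging gave total neurite length per valid neuron, counting processes >10 um. Loss of signal was scored versus DMSO.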

Chain of Luciferin 4-monooxygenase (Photinus pyralis) (P08659 whole entry, looked up): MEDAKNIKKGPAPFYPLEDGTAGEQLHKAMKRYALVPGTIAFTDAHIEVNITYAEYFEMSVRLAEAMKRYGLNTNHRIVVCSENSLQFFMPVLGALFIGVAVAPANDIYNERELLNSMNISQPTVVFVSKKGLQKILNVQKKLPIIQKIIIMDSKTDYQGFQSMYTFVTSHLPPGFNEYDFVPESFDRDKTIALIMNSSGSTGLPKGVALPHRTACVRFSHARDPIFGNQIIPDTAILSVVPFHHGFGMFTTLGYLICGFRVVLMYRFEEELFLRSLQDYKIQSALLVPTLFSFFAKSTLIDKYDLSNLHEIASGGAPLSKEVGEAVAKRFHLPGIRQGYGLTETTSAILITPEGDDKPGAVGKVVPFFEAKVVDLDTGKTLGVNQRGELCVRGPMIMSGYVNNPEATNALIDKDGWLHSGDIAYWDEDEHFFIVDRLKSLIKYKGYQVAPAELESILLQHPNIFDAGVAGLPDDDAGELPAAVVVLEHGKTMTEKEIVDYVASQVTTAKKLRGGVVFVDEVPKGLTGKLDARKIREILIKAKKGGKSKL

Consider `CC(C)C1(C)N=C(c2ncccc2C(=O)O)NC1=O` (stereo unspecified), for which the compound was called inactive in assay [1], in [2], in assay [3], in [4], in assay [5] and in assay [6].

On to `COc1ccc(-c2ccccc2)cc1NNC(=O)OC(C)C`, for which the call in assay [1], in [2], in assay [3], in assay [4] and in assay [5] was inactive.

For the compound `Cc1c(COC(=O)[C@@H]2[C@H](/C=C(\Cl)C(F)(F)F)C2(C)C)cccc1-c1ccccc1`, the result in [7] was inactive.

On to `CC(C)NC(=O)N1CC(=O)N(c2cc(Cl)cc(Cl)c2)C1=O`, for which the result in [8], in [9] and in assay [7] was inactive.

In the case of `CCC(C)n1c(=O)[nH]c(C)c(Br)c1=O` (stereo unspecified), the outcome in assay [10], in [11], in assay [8] and in assay [9] was inactive.

`Cc1nc(N(C)C)nc(OC(=O)N(C)C)c1C`: the call in assay [12], in [8] and in [9] was inactive.

Consider `COC(=O)N(C(=O)N1CO[C@@]2(C(=O)OC)Cc3cc(Cl)ccc3C2=N1)c1ccc(OC(F)(F)F)cc1`, for which the compound was classed as inactive in assay [13] and in assay [9].

For the compound `N#Cc1c(Cl)cccc1Cl`, the compound was classed as inactive in [14], in assay [8] and in [9].

What is called AC50 is the concentration at which the activity in the assay is half-maximal. `CCNC(=O)NC(=O)C(C#N)=NOC`: the result in assay [14], in assay [10], in assay [11] and in [16] was inactive. Moreover, the half-maximal activity concentration (AC50) was 77 µM (active) in assay [15] and 32.4 µM (active) in [9].

As to `COCC(=O)N(c1c(C)cccc1C)C(C)C(=O)OC` (stereo unspecified), the outcome in assay [12], in [17], in [8] and in assay [9] was inactive. Also, the AC50 in assay [13] was 20 µM (active).

In the case of `CCNP(=S)(OC)O/C(C)=C/C(=O)OC(C)C` (stereo unspecified), the AC50 in assay [12] was 1.04 µM (active); in assay [10], 50 µM (active); in assay [11], 75.5 µM (active); in assay [15] it was 72.6 µM (active). The compound was classed as inactive in assay [8], in assay [9] and in assay [16].

As for `CCSC(=O)N1CCCCCC1`, the result in assay [14], in assay [8] and in assay [9] was inactive.

Turning to `CCCCOCN(C(=O)CCl)c1c(CC)cccc1CC`, in assay [14], the AC50 is 20 µM (active). Besides, the result in [9] was inactive.

On to `CCOc1nc(F)cc2nc(S(=O)(=O)Nc3c(Cl)cccc3Cl)nn12`, for which the result in assay [17], in [9] and in assay [16] was inactive. In addition, the figures for the AC50 in assay [10], in assay [11] and in [18] were 0.007 µM (active), 0.0249 µM (active) and 55 µM (active), respectively.

Consider `COCc1cnc(C2=NC(C)(C(C)C)C(=O)N2)c(C(=O)O)c1` (stereo unspecified), for which the outcome in [12], in assay [13], in assay [10], in [11], in [15] and in assay [8] was inactive. Besides, the result in assay [9], in [1], in assay [2], in assay [4] and in assay [19] was inactive.

Take `COP(=S)(OC)Oc1ccc([N+](=O)[O-])c(C)c1`: the compound was classed as inactive in [14], in assay [8], in assay [9], in assay [18] and in [16].

In the case of `CCOP(=S)(OCC)Oc1nc(Cl)n(C(C)C)n1`, the call in [14], in assay [13], in assay [10], in [8], in [9] and in assay [16] was inactive. The figures for the AC50 in assay [11] and in [15] were 50.5 µM (active) and 54.9 µM (active), respectively.

On to `CC1(C)CCC(=Cc2ccc(Cl)cc2)C1(O)Cn1cncn1` (stereo unspecified), for which the call in assay [12], in assay [8] and in [9] was inactive. The figures for the concentration at half-maximal activity (AC50) in assay [10], in assay [11] and in assay [15] were 78.2 µM (active), 28.9 µM (active) and 35 µM (active), respectively.
